Shown are actives, neighbours in structure and some others; about 7.9% of the full set was active somewhere.
SW480 rereplic: induces DNA re-replication in SW480 colon adenocarcinoma cells; 340,000 tested, 1.8% active; SW480 DNA re-replication, Hoechst DNA content imaging, 48 h; Potency, µM (top dose mostly 46.1 µM), without a hit: top-dose re-replication activation, most hits filed as activators; AID 624297; further: % of control where 0% means no effect; nearly all actives have a fitted effect of over 55% in size
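Cells (250 per well) received 23 nL compound or DMSO by pin tool and were kept 48 hr at 37 C, 5% CO2. Nuclei were then stained with Hoechst for 40 min and scanned for DNA content.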
HT1080NT lethal: kills 2HG-producing HT-1080-NT fibrosarcoma cells. HT-1080-NT fibrosarcoma viability, CellTiter-Glo ATP luminescence, 48 h. Potency, µM (series often up to 46.1 µM), without a hit: top-dose activity, negative = less viability, usual class: cytotoxic. 360,000 tested, 1.6% active;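 further: NT is the 2HG producing partner of a matched IDH1 knockdown line; 0% = DMSO-treated cells and -100% = media-only wells without cells; nearly all actives have a fitted effect of over 55% in size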
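750 cells/well, RPMI + 5% FBS; 2 h settle, compound pin-transfer, 48 h at 37 degrees C. CellTiter-Glo 10 min RT, luminescence. Normalized to DMSO and media-only wells.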
KB-V1 MDR tox: kills drug-selected multidrug resistant KB-V1 cells; KB-V1 MDR cells viability, CellTiter-Glo, 72 h; Potency, µM (titrated, usually from 46.1 µM), most hits filed as cytotoxic; 400,000 tested, 3.4% active; AID 1347076; further: on the % scale 0 is the no-effect control and ±100 the full control effect; nearly all actives have a fitted effect of over 60% in size
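Following 72 h at 37 degrees C with compound, KB-V1 cell viability was read by CellTiter-Glo luminescence, medium being phenol-red-free DMEM plus 10% FBS; concentration-response parameters came from normalized, curve-fitted qHTS data.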
KB-3-1 tox: kills parental KB-3-1 adenocarcinoma cells. KB-3-1 viability, CellTiter-Glo ATP luminescence, 72 h. Potency, µM (series often up to 46.1 µM), usual class: cytotoxic. 400,000 tested, 1.4% active; further: on the % scale 0 is the no-effect control and ±100 the full control effect; nearly all actives have a fitted effect of over 60% in size
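Luminescent ATP read-out (CellTiter-Glo) measures survival of drug-naive KB-3-1 cells after 72 h compound exposure at 37 °C. Titration series was screened from lowest to highest concentration, with DMSO vehicle plates as background controls.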
MCF10A rerep: inducers of DNA re-replication in MCF 10A breast cells; Potency, µM (titrated, usually from 46.1 µM), without a hit: at the top dose activity, positive = re-replication, usual class: activators; 350,000 tested, 2.9% active; AID 624296; MCF 10A DNA re-replication, Hoechst nuclear intensity, 48 h; further: % of control where 0% means no effect; nearly all actives have a fitted effect of over 50% in size
HT1080 IDH1KD tx: toxicity to HT-1080 IDH1 knockdown cells (counter line); 360,000 tested, 2% active; Potency, µM (series often up to 46.1 µM), inactives show at the highest dose activity, negative = toxicity, actives largely listed as cytotoxic; AID 686971; HT-1080 IDH1 knockdown viability, ATP luminescence, 48 h;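 further: 0% = DMSO wells and -100% = cell-free medium wells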
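After a 2 h attachment period, IDH1KD HT-1080 cells took pin-transferred compound for 48 h at 37 °C; ATP-based luminescence after 10 min room-temperature reagent incubation reported viability.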
Starred values were filed as active, the others as inactive; i = inactive; ? = inconclusive; nt = no result shown; ! = not confirmed by another sample; [ ] = remark or other dose. The call rests on the fitted dose curve; in most records, active means well fitted curve in the direction sought with a large enough effect; inconclusive means small, poorly fitted or top-dose-only effect, or another doubt; inactive means no such curve, though single readings can be large; an effect the other way counts as inactive or inconclusive. Potency means the concentration at half of the fitted maximal effect.

SMILES	SW480 rereplic	HT1080NT lethal	KB-V1 MDR tox	KB-3-1 tox	MCF10A rerep	HT1080 IDH1KD tx
COc1cc(NC(=O)C2CCCN(S(=O)(=O)c3ccc4c(c3)oc(=O)n4C)C2)c(C(=O)O)cc1OC (centres undefined)	nt	nt	i	i	nt	nt
NC(=O)c1ccc(NS(=O)(=O)c2ccc(Br)s2)cc1	5%	2%	i	i	-1%	0%
COc1ccc(CN2C[C@@H](CO)O[C@@H](n3cnc4c(N5CCN(c6ccccc6)CC5)ncnc43)C2)cc1	nt	?	i	i	nt	18µM*
CCCCCCc1cc2cc(C(=O)Nc3ccccc3OC)c(=O)oc2cc1O	?	6%	?	?	0.65µM*	2%
Cc1ccc(OCC(=O)N/N=C/c2ccc([N+](=O)[O-])o2)cc1	-6%	?	?	i	-5%	?
Cc1cc2c(cc1C)C(c1ccccc1Br)CC(=O)N2 (centres undefined)	?	-5%	23µM*	18µM*	?	-9%
Cc1ccc(CNC(=O)Cn2c(=O)n(Cc3ccccc3)c(=O)c3c2c2cc(C)ccc2n3C)cc1	nt	nt	?	i	nt	nt
CCOC(=O)C1=C[C@@H](CC)N(S(=O)(=O)c2ccc(C)cc2)[C@H]1c1cccc(Cl)c1	nt	-8%	i	?	nt	?
CC(C)Cc1ccc(S(=O)(=O)N2CCOCC2)cc1	-12%	-1%	i	i	1%	11%
O=C1c2cccc3c(N4CCCCC4)ccc(c23)C(=O)N1c1ccccn1	-1%	-3%	i	i	-1%	2%
Cc1cc(Cl)c(S(=O)(=O)N2CCCCCC2)cc1OCC(=O)NC1CCCCC1	-6%	-4%	i	i	0%	2%
CCCC(=O)N1CCN(Cc2nc3cc([N+](=O)[O-])ccc3n2C)CC1	7.3µM*	6%	i	i	6%	4%
O=C(Nc1nc(-c2ccc3ccccc3c2)cs1)C1CCN(S(=O)(=O)c2cccs2)CC1	-137%	-7%	2.6µM*	4.6µM*	-43%	-20%
CCc1nc(SCC(=O)N2CCCc3ccccc32)c2oc3ccccc3c2n1	-5%	-7%	10µM*	?	16µM*	-23%
CCOc1ccc(NC(=O)CSc2nc3c([nH]c4ccccc43)c(=O)n2-c2cc(C)cc(C)c2)cc1	nt	nt	i	i	nt	nt
Cc1ccnc(NC(=S)NC(=O)c2cncc(Br)c2)c1	-5%	0%	i	i	-1%	0%
CS(=O)(=O)N(CC(=O)N1CCCC1)c1ccc(OCc2ccccc2)cc1	1%	-1%	15µM*	?	-1%	-10%
Cc1ccc(NC(=O)COC(=O)c2ccccc2OCC(=O)Nc2ccc(Br)cc2)c(Br)c1	nt	-1%	nt	nt	nt	-4%
O=C(Nc1cc([N+](=O)[O-])ccc1Cl)C(Sc1ccccc1)c1ccccc1 (centres undefined)	-3%	-9%	15µM*	i	-5%	-9%
Cc1cccc(N=C2NC(=O)/C(=C/c3cccn3C)S2)c1	?	-16%	5.8µM*	?	?	-28%
CCCN(CC(=O)Nc1cc(Cl)cc(Cl)c1)CC(=O)Nc1ccc(F)c(F)c1F	?	?	23µM*	i	?	?
CCOc1ccc2oc(C(=O)O)c(C)c2c1	4%	13%	i	i	-1%	0%
CCOC(=O)c1ccc(N2CCCCC2)c(NS(=O)(=O)c2ccc(C)cc2)c1	?	?	?	?	21µM*	?
CCCCNC(=O)c1cc2n(n1)C(C(F)(F)F)CC(c1ccccc1)N2 (centres undefined)	-10%	-2%	i	i	?	6%
O=C1NC(c2cccs2)Nc2ccccc21 (centres undefined)	19%	0%	i	i	10%	0%
SMILES	SW480 rereplic	HT1080NT lethal	KB-V1 MDR tox	KB-3-1 tox	MCF10A rerep	HT1080 IDH1KD tx
COc1ccccc1CNC(=O)c1csc2c1CCCC2	-8%	19%	i	i	-2%	21%
O=NN(CC(=O)NNc1ccccc1)CC(=O)NNc1ccccc1	nt	?	i	i	nt	?
Cc1ccc(NCc2nc3ccccc3n2CCOc2ccccc2)cc1	6%	8%	23µM*!	16µM*!	18%	6%
CC(C)(C)OC(=O)N1CCc2onc(-c3ccccc3[N+](=O)[O-])c2C1=O	nt	8%	i	i	nt	7%
COc1ccc(-n2cc(C(=O)Oc3cc(C)cc(C)c3)c3ccccc3c2=O)cc1	nt	nt	i	i	nt	nt
CCc1ccc(NCc2cc3c(C)nn(-c4ccccc4)c3[nH]c2=O)cc1	?	?	18µM*	i	?	-20%
COc1ccc(OC)c(S(=O)(=O)Nc2ccc(Oc3ccccc3)cc2)c1	-10%	-15%	21µM*	i	?	?
COc1ccc2cc(C(C)C(=O)N3CCC(C)CC3)ccc2c1 (centres undefined)	?	15µM*	?	21µM*	?	?
Fc1cc(NCc2ccccc2)nc(NCc2ccccc2)n1	1%	-9%	i	i	?	-10%
Cc1ccc([N+](=O)[O-])cc1NC(=S)NC(=O)CC(C)(C)C	6%	?	18µM*	i	-4%	?
CN(C)S(=O)(=O)c1cccc(COC(=O)Cc2c(F)cccc2Cl)c1	-5%	1%	?	i	1%	2%
O=C(CN1CCN(CCC(=O)Nc2ccccc2F)CC1)Nc1ccc(F)cc1	-4%	0%	i	i	26%	-3%
O=C(CN1C(=O)NC2(CCCCC2)C1=O)N1CCN(S(=O)(=O)c2ccc(Cl)s2)CC1	-30%	4%	i	i	2%	-1%
CCN(CC)S(=O)(=O)c1cc(NC(=O)Cn2cnc3ccccc3c2=O)ccc1C	15%	1%	i	i	9%	-10%
COc1ccc(N=c2nc(-c3ccc(C)cc3)n(-c3ccccc3)s2)cc1	nt	nt	i	?	nt	nt
CCOC(=O)c1c(NC(=O)CSc2nnc(C)s2)sc2c1CCC(CC)C2 (centres undefined)	?	2%	5.8µM*	i	12%	-9%
Cc1ccc(Cl)c2sc(NC(=O)CS(=O)(=O)c3ccc(Cl)cc3)nc12	nt	nt	i	i	nt	nt

Screening data (PubChem)
